# Experimental data taken from PubChem BioAssay (NCATS).
# Records with an inconclusive call do not appear. Entries that show only a call come without a potency. Active and inactive are the calls of the source. Unless noted, the call rests on the fitted dose curve; in most records, active means well fitted curve in either direction with a large enough effect (not every such curve was filed as active); inconclusive means small, poorly fitted or top-dose-only effect, or another doubt; inactive means flat fitted curve, though single readings scatter.
# Experiments:
# [1] = target: Cytochrome P450 3A4 (Homo sapiens) (UniProt P08684); assay: qHTS Assay for Inhibitors and Substrates of Cytochrome P450 3A4 (AID 884; active means well fitted curve in the direction sought with a large enough effect; an effect the other way counts as inactive or inconclusive; further: nearly all actives have a fitted effect of over 50% in size)
# Method in brief: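 20 nM human CYP3A4 with 25 uM Luciferin-PPXE (at KM) in 200 mM KPO4, preincubated 10 min with compound; NADPH regeneration started a 60 min RT reaction. Luciferin detected by luminescence, normalized to 57 uM ketoconazole as full inhibition.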
# [2] = Confirmation and Secondary Assay for Modulators of Hemoglobin Beta Chain Splicing at IVS2 654 locus (AID 910; active means well fitted curve in the direction sought with a large enough effect; an effect the other way counts as inactive or inconclusive;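 further: per-well total GFP intensity by laser scanning cytometry after 2-day treatment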)
# Method in brief: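 HeLa cells stably carrying EGFP interrupted by mutant beta-globin IVS2-654 intron (CMV-driven) were treated with compound for 2 days at 37C; corrected splicing was scored as total peak GFP intensity per well (488 nm excitation, 500-520 nm emission).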
# [3] = Confirmation and Secondary Assay for Modulators of Hemoglobin Beta Chain Splicing at IVS2 705 locus (AID 930; active means well fitted curve in the direction sought with a large enough effect; an effect the other way counts as inactive or inconclusive;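 further: HeLa cells stably expressing the EGFP-705 splicing reporter; GFP fluorescence per well restored by corrected splicing of the IVS2-705 intron in EGFP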)
# Method in brief: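 Fluorescence gain (488 nm laser, 500-520 nm PMT) reflects restored correct splicing of a mutant IVS2-705 intron inside EGFP in stably transfected HeLa cells after 2-day compound treatment.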
# [4] = qHTS Assay for Lipid Storage Modulators (AID 1519; calls by dose curve); settings: Drosophila S3 cells, BODIPY lipid droplet/cell ratio, laser cytometry, cells loaded with oleic acid; for activity change, negative = inhibition: at 57.5 µM (top of the series)
# Method in brief: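 Cells seeded at 5,000 per well were treated with compounds over a concentration series and loaded with oleic acid (400 uM, as added). Lipid droplet fluorescence (488 nm excitation, 500-530 nm channel) was read by laser-scanning cytometry and normalized to 20 uM Triacsin C.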
# [5] = target: Ubiquitin carboxyl-terminal hydrolase 1 (Homo sapiens) (UniProt O94782); assay: Inhibitors of USP1/UAF1: Pilot qHTS (AID 504865; active means well fitted curve in the direction sought with a large enough effect; an effect the other way counts as inactive or inconclusive;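 further: rhodamine fluorescence freed from ubiquitin-rhodamine substrate followed over time; top concentration of the series differs between compounds; nearly all actives have a fitted effect of over 35% in size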)
# Method in brief: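 Kinetic fluorescence assay: 1nM USP1/UAF1, 15 min compound preincubation, then 150nM Ub-Rho; 480/540 nm.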
# [6] = Primary qHTS for small molecule stabilizers of the endoplasmic reticulum resident proteome: Secreted ER Calcium Modulated Protein (SERCaMP) assay (AID 1508630; active means well fitted curve in the direction sought with a large enough effect; an effect the other way counts as inactive or inconclusive)
# Method in brief: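 GLuc-SERCaMP-expressing SH-SY5Y cells, pretreated 16 h with compound, are challenged with thapsigargin to empty ER calcium stores; after 4 h, coelenterazine is added directly to the medium and luminescence is imaged.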
# [7] = AP1 Signaling Pathway (AID 357);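 further: ME-180 reporter cells stimulated with EGF at its EC50 level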
# Method in brief: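 Cells are seeded overnight, exposed to compound titrations and an EC50 level of EGF for 5 hours at 37 °C, then loaded with CCF4 dye for 2.5 hours. Beta-lactamase activity under the AP-1 element is read as a blue/green ratio.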
# [8] = target: Cytochrome P450 1A2 (Homo sapiens) (UniProt P05177); assay: p450-cyp1a2 (AID 410; calls by dose curve; further: potency means the concentration at half of the fitted maximal effect)
# Method in brief: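 Luminescent readout of luciferin formed from Luciferin-ME by human CYP1A2; data normalized against complete inhibition by 57 uM furafylline. Enzyme 20nM, substrate 100uM at Km, 100mM KPO4 buffer, 60 min reaction at room temperature.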
# [9] = Stat Signaling Pathway (AID 446);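 further: ME-180 cervical cancer cells given 40 pM IL-6 alongside compound; SIE-controlled beta-lactamase reporter measured as 460/530 nm FRET emission ratio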
# Method in brief: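 Screening format detects activators and inhibitors alike: ME-180 SIE-bla cells stimulated at 40 pM IL-6 for 5 hrs with compound, then dual-emission beta-lactamase read at 405 nm excitation.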
# [10] = target: Glucocorticoid receptor (Homo sapiens) (UniProt P04150); assay: GR-EFC Redistribution (AID 451; calls by dose curve; further: potency means the concentration at half of the fitted maximal effect); settings: CHO-K1 GR-EFC translocation, beta-gal luminescence, 2 h
# Method in brief: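 CHO-K1 cells stably expressing nuclear-localized β-gal enzyme acceptor and GR fused C-terminally to the enzyme donor fragment; ligand-driven nuclear translocation restores β-gal by complementation. Compounds titrated up to 46 uM final, 2 h at 37 °C; luminescence read.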
# [11] = target: Mitogen-activated protein kinase 10 (Mus musculus) (UniProt Q61831); assay: JNK3 AlphaScreen Assay (AID 530);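 further: kinase came from lysate of stimulated human HepG2 cells; signal reports phosphorylation of biotinylated GST-cJun 1-79 at Ser73 with 10 µM ATP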
# Method in brief: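 Inhibitors reduce antibody binding to phosphorylated biotin-cJun, lowering AlphaScreen luminescence. Lysates from HepG2 cells pre-activated by IL-1beta plus TNF-alpha supplied JNK3; compounds were titrated.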
# [12] = target: 3',5'-cyclic-AMP phosphodiesterase 4B (Homo sapiens) (UniProt Q07343); assay: qHTS Assay for Inhibitors of PDE-IV (AID 607; active means well fitted activation curve with a large enough effect in the main read-out, with a control signal flat, not every such curve was filed as active)
# Method in brief: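 The readout is membrane depolarisation from a cAMP-sensing CNG channel, detected with a potential dye at ex 535/em 590. Cells were HEK293-derived (endogenous PDE-IV) at 1000 cells/well, titrated up to 22.9 uM final.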
# [13] = NFAT Signaling Pathway (AID 444); settings: Jurkat NFAT-bla M1, carbachol, beta-lactamase ratio, 5 h; at 7.69 µM (top of the series);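 further: carbachol stimulus at about its EC50 of 1 µM final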
# Method in brief: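 Jurkat cells carrying an NFAT-driven β-lactamase reporter and co-transfected muscarinic M1 receptor were treated with compound plus carbachol (1 uM final, an EC50 level) for 5 h at 37 °C. CCF4 loading followed for 1 h at RT; 460/530 nm ratio gave %activity.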
# [14] = target: Lysosomal acid glucosylceramidase (Homo sapiens) (UniProt P04062); assay: Glucocerebrosidase-p2 (AID 348; in the data active means potency below about 10 µM; further: potency means the concentration at half of the fitted maximal effect); settings: purified GBA, blue fluorogenic substrate, 40 min
# Method in brief: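 Compounds titrated from 0.6 nM upwards against 0.2 nM enzyme in pH 5.9 citric acid/KH2PO4, taurocholate, tween-20; blue fluorogenic substrate 80 uM, 40 min room temperature, stopped and read Ex 365/Em 440 for AC50.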
# [15] = target: Cytochrome P450 3A4 (Homo sapiens) (UniProt P08684); assay: qHTS Assay for Activators of Cytochrome P450 3A4 (AID 885; active means well fitted curve in the direction sought with a large enough effect; an effect the other way counts as inactive or inconclusive; further: nearly all actives have a fitted effect of over 65% in size)
# Method in brief: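 Steps: enzyme/substrate mix dispensed; compound added, 10 min RT; NADPH regeneration solution added, 60 min RT; luciferin detection buffer stops reaction; 20 min later luminescence measured.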
# [16] = measured here: cell count channel max response
# [17] = measured here: lipid channel max response
# Lysosomal acid glucosylceramidase (Homo sapiens), sequence (P04062 whole entry, looked up): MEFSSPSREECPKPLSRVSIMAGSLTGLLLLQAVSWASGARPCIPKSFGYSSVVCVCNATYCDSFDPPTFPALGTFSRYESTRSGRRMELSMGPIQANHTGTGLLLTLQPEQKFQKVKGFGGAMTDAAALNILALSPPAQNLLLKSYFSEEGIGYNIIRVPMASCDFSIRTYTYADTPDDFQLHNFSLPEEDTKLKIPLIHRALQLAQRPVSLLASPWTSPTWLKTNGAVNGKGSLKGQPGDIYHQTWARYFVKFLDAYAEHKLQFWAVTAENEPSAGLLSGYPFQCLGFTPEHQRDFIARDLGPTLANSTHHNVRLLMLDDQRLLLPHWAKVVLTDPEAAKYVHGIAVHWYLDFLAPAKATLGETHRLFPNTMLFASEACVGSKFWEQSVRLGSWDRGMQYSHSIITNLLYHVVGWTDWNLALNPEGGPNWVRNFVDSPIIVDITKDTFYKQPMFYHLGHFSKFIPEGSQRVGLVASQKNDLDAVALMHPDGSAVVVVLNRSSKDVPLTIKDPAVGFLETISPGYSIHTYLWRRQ
# 3',5'-cyclic-AMP phosphodiesterase 4B (Homo sapiens), sequence (Q07343 whole entry, looked up): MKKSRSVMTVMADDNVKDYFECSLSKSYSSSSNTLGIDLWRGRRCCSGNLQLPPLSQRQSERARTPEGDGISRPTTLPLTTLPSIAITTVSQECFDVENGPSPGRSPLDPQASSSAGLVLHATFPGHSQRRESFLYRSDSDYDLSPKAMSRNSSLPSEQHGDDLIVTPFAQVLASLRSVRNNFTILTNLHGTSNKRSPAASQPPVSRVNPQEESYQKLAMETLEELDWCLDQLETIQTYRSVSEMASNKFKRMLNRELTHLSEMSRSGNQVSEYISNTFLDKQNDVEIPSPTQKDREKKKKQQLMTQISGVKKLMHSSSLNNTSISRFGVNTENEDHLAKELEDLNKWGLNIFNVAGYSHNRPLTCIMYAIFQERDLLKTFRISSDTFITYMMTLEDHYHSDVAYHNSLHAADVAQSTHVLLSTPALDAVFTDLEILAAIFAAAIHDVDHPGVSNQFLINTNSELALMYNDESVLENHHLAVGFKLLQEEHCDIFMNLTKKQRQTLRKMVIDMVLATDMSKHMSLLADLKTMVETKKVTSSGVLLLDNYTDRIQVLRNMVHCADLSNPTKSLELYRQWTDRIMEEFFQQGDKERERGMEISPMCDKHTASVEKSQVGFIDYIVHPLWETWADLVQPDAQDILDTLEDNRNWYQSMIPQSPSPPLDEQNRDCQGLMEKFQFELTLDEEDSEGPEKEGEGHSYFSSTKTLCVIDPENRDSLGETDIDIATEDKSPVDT
# Cytochrome P450 1A2 (Homo sapiens), sequence (P05177 whole entry, looked up): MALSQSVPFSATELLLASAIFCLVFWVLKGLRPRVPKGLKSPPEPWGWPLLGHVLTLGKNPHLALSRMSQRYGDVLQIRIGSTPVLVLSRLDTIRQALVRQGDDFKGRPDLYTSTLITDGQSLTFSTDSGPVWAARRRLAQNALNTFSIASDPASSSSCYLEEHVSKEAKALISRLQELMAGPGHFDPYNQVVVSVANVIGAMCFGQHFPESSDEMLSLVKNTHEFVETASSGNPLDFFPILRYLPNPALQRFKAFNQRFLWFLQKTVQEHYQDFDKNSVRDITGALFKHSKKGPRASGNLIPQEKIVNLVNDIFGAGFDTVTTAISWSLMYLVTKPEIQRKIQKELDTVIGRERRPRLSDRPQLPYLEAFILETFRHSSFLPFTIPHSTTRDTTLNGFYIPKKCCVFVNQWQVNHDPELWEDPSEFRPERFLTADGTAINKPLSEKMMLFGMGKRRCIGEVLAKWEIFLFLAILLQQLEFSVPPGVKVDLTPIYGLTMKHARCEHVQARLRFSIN
# Glucocorticoid receptor (Homo sapiens), sequence (P04150 whole entry, looked up, the tested form may be a part): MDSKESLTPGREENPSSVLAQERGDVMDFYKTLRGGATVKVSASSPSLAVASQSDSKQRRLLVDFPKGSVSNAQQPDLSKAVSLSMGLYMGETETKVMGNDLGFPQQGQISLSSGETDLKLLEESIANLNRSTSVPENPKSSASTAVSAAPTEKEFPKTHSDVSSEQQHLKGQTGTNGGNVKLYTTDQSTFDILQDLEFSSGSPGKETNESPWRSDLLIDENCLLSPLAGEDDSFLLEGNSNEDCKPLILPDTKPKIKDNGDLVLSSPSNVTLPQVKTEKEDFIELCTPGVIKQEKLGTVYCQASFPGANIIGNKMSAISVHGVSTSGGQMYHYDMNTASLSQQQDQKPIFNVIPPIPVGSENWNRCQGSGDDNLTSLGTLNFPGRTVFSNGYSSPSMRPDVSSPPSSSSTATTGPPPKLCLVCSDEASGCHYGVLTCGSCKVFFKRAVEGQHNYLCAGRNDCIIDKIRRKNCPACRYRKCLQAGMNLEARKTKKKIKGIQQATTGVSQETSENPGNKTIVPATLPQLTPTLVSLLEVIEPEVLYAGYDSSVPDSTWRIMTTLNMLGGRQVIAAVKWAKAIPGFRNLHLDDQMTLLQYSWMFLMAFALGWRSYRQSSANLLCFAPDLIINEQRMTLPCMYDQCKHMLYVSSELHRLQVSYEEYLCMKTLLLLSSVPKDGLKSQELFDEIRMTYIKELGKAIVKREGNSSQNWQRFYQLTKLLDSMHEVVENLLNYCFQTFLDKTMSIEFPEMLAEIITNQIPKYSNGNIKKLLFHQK
# Cytochrome P450 3A4 (Homo sapiens), sequence (P08684 whole entry, looked up): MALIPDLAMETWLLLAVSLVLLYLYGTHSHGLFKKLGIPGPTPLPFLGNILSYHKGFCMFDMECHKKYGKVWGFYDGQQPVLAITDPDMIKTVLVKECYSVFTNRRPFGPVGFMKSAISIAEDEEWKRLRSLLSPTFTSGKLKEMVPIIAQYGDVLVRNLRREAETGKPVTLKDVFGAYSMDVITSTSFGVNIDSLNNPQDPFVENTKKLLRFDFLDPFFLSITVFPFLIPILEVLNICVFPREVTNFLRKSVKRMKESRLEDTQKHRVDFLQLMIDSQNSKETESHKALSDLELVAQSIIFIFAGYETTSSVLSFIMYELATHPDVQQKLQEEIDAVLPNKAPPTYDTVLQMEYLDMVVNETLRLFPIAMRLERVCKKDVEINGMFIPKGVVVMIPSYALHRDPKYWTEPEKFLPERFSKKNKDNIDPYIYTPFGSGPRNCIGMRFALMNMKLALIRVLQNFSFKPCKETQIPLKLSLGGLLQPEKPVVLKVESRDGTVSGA
# Ubiquitin carboxyl-terminal hydrolase 1 (Homo sapiens), sequence (O94782 whole entry, looked up): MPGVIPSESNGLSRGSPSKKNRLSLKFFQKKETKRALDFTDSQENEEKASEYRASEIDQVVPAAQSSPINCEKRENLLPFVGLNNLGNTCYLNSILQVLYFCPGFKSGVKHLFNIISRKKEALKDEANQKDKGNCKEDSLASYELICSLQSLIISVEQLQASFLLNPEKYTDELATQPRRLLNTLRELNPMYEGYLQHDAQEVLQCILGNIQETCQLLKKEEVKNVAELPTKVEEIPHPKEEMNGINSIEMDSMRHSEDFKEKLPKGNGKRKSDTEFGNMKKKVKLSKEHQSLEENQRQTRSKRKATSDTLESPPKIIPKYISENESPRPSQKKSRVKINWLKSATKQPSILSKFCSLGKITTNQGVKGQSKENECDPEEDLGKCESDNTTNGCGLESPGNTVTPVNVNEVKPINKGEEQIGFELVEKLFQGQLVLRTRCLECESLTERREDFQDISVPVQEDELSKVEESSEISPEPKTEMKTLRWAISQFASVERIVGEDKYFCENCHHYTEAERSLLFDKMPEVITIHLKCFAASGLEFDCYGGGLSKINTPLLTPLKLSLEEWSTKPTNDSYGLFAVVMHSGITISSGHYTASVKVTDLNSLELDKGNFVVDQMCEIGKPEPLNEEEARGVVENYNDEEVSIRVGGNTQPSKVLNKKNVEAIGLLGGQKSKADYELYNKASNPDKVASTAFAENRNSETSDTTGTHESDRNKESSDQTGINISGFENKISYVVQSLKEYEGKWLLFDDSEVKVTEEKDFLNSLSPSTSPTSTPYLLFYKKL
SMILES,Potency [1],Potency [2],Potency [3],"activity change, negative = inhibition [4]","max response [4, 16] [%]","max response [4, 17] [%]",Potency [5],outcome [6],outcome [7],Potency [8],outcome [9],Potency [10],outcome [11],Potency [12],"activity change, negative = inhibition [13]",Potency [14],Potency [15]
COc1c2c(cc3c1OCO3)CC[N+](C)=C2,inactive,inactive,inactive,10.8% (inactive),8.04,18.3,inactive,inactive,,,,,,,,,
O=C(Nc1cccc(F)c1)N1CC2(CCNCC2)C1,,,,3.38% (inactive),6.28,12.8,,inactive,inactive,inactive,inactive,> 46 µM (inactive),inactive,inactive,,,
COC(=O)N1CCC2(CCN(CC(C)C)CC2)CC1,,,,0.631% (inactive),-7.4,-4.41,,inactive,inactive,inactive,inactive,> 46 µM (inactive),inactive,inactive,,,
c1csc(CN2CC3(CCNCC3)C2)n1,,,,9.28% (inactive),10.7,24.8,,inactive,inactive,,inactive,> 46 µM (inactive),inactive,inactive,5.76% (inactive),,
COCC(=O)N1CCC2(CCCN(Cc3ccncc3)C2)CC1,,,,5.89% (inactive),12.2,21.3,,inactive,inactive,inactive,,> 46 µM (inactive),inactive,inactive,,> 11.4 µM (inactive),inactive
COc1ccccc1CN1CC[C@@]2(CCCN(C(=O)Oc3ccccc3)C2)C1,,,,7.75% (inactive),2.61,13.6,,inactive,inactive,10 µM (active),inactive,> 46 µM (inactive),inactive,inactive,,> 11.4 µM (inactive),inactive
c1ccc(N2CC3(CCNCC3)C2)nc1,,,,-0.659% (inactive),12.4,14.7,,inactive,inactive,,inactive,> 46 µM (inactive),inactive,inactive,,> 11.4 µM (inactive),
O=C(c1cnccn1)N1CCC2(CC1)CN(Cc1ccncc1)C2,,,,2.96% (inactive),-1.92,3.49,,inactive,inactive,,inactive,> 46 µM (inactive),inactive,inactive,-23.5% (inactive),> 11.4 µM (inactive),
